Test results: the supplement of paper PMC6555819

How the values were obtained:
Experiment in all cases: PBM binding z-score (relative to random genomic background probes); higher = stronger binding; sequences stand for … in GC…GCGATTGACAGCGTAGAATGAAGG
[1] = tested on: PPARg:RXRa DBDmut IVT, anti-RXR (DBD mutation: RXRa K156A/R161A, NR concentration 270 nM, RXRa partner concentration 90 nM)
Outline: (§1)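 Each nuclear receptor dimer, without ligand, was incubated for 1 h on custom Agilent 4×180K protein-binding microarrays. Binding was detected with antibodies against each partner (one per run), and scanned fluorescence was regression-normalized. The binding z-scores are referenced to random human genomic background probes.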

[2] = tested on: PPARg:RXRa IVT, anti-PPARg (NR concentration 270 nM, RXRa partner concentration 90 nM)
Outline: as §1

[3] = tested on: PPARg DBDmut:RXRa IVT, anti-PPARg (DBD mutation: PPARg1 K132A/R137A, NR concentration 270 nM, RXRa partner concentration 90 nM)
Outline: as §1

[4] = tested on: PPARg DBDmut IVT, anti-PPARg (DBD mutation: PPARg1 K132A/R137A, NR concentration 270 nM)
Outline: as §1

[5] = tested on: PPARg homodimer (NR concentration 180 nM)
Outline: as §1

[6] = tested on: PXR:RXRa (NR concentration 270 nM, RXRa partner concentration 90 nM)
Outline: as §1

[7] = tested on: PXR homodimer (NR concentration 270 nM)
Outline: as §1

[8] = tested on: RARa:RXR (NR concentration 270 nM, RXRa partner concentration 90 nM)
Outline: as §1

[9] = tested on: RARa homodimer (NR concentration 270 nM)
Outline: as §1

[10] = tested on: RARb:RXRa (NR concentration 270 nM, RXRa partner concentration 90 nM)
Outline: as §1

[11] = tested on: RARb homodimer (NR concentration 270 nM)
Outline: as §1

[12] = tested on: RARg:RXRa (NR concentration 270 nM, RXRa partner concentration 90 nM)
Outline: as §1

[13] = tested on: RARg homodimer (NR concentration 270 nM)
Outline: as §1

[14] = tested on: RXRa DBDmut IVT, anti-RXR (DBD mutation: RXRa K156A/R161A, NR concentration 90 nM)
Outline: as §1

[15] = tested on: RXRa homodimer (NR concentration 180 nM)
Outline: as §1

[16] = tested on: THRa:RXRa (NR concentration 90 nM, RXRa partner concentration 90 nM)
Outline: as §1

[17] = tested on: THRa homodimer (NR concentration 90 nM)
Outline: as §1

[18] = tested on: VDR:RXRa (NR concentration 270 nM, RXRa partner concentration 90 nM)
Outline: as §1

[19] = tested on: VDR homodimer (NR concentration 270 nM)
Outline: as §1

## TCAGACAGGTGAAGGCAACTCAGGTACGCAGTCG
[1]
  PBM binding z-score: 2.4
[2]
  PBM binding z-score: 0.632
[3]
  PBM binding z-score: -0.586
[4]
  PBM binding z-score: -0.648
[5]
  PBM binding z-score: 0.236
[6]
  PBM binding z-score: 0.249
[7]
  PBM binding z-score: -0.101
[8]
  PBM binding z-score: 0.507
[9]
  PBM binding z-score: -0.314
[10]
  PBM binding z-score: 0.923
[11]
  PBM binding z-score: 0.466
[12]
  PBM binding z-score: 0.17
[13]
  PBM binding z-score: 0.317
[14]
  PBM binding z-score: 0.993
[15]
  PBM binding z-score: 0.955
[16]
  PBM binding z-score: 0.99
[17]
  PBM binding z-score: -0.0896
[18]
  PBM binding z-score: 0.552
[19]
  PBM binding z-score: -0.101

## TAGCCTAGGTCAGGTCGGGCCAGTATACGCTATA
[1]
  PBM binding z-score: 0.315
[2]
  PBM binding z-score: 1.69
[3]
  PBM binding z-score: -0.681
[4]
  PBM binding z-score: -1.44
[5]
  PBM binding z-score: 0.477
[6]
  PBM binding z-score: 1.51
[7]
  PBM binding z-score: -0.668
[8]
  PBM binding z-score: 1.25
[9]
  PBM binding z-score: -1.19
[10]
  PBM binding z-score: 3.24
[11]
  PBM binding z-score: 2.67
[12]
  PBM binding z-score: 2.95
[13]
  PBM binding z-score: 4.12
[14]
  PBM binding z-score: -0.81
[15]
  PBM binding z-score: 1.62
[16]
  PBM binding z-score: 3.92
[17]
  PBM binding z-score: 0.761
[18]
  PBM binding z-score: 1.03
[19]
  PBM binding z-score: 0.0294

## TGTCAAAGTTTAAAGGTAACGTAAGTATCCACAC
[1]
  PBM binding z-score: -0.319
[2]
  PBM binding z-score: 2.73
[3]
  PBM binding z-score: 0.942
[4]
  PBM binding z-score: 1.54
[5]
  PBM binding z-score: 0.899
[6]
  PBM binding z-score: 1.7
[7]
  PBM binding z-score: 0.39
[8]
  PBM binding z-score: 2.12
[9]
  PBM binding z-score: 0.576
[10]
  PBM binding z-score: 2.46
[11]
  PBM binding z-score: 1.36
[12]
  PBM binding z-score: 2.26
[13]
  PBM binding z-score: 1.75
[14]
  PBM binding z-score: 1.11
[15]
  PBM binding z-score: 2.1
[16]
  PBM binding z-score: 1.99
[17]
  PBM binding z-score: -0.137
[18]
  PBM binding z-score: 1.33
[19]
  PBM binding z-score: 0.446

## CAGACTAGGTCAAGAGGTCAAAGTCCGCTTCCCG
[1]
  PBM binding z-score: 7.08
[2]
  PBM binding z-score: 7.26
[3]
  PBM binding z-score: 0.894
[4]
  PBM binding z-score: 0.414
[5]
  PBM binding z-score: 5.61
[6]
  PBM binding z-score: 6.21
[7]
  PBM binding z-score: 1.93
[8]
  PBM binding z-score: 7.55
[9]
  PBM binding z-score: 0.913
[10]
  PBM binding z-score: 5.39
[11]
  PBM binding z-score: 5.34
[12]
  PBM binding z-score: 8
[13]
  PBM binding z-score: 7.45
[14]
  PBM binding z-score: 2.6
[15]
  PBM binding z-score: 7.71
[16]
  PBM binding z-score: 4.23
[17]
  PBM binding z-score: 2.26
[18]
  PBM binding z-score: 5.97
[19]
  PBM binding z-score: 3.84

## TTACCAAGGCGAGCTGAGGTCGTTGATCCAACTC
[1]
  PBM binding z-score: 0.105
[2]
  PBM binding z-score: -0.00723
[3]
  PBM binding z-score: -0.484
[4]
  PBM binding z-score: -0.938
[5]
  PBM binding z-score: -0.375
[6]
  PBM binding z-score: 1.71
[7]
  PBM binding z-score: 0.0318
[8]
  PBM binding z-score: 1.57
[9]
  PBM binding z-score: -0.628
[10]
  PBM binding z-score: 0.286
[11]
  PBM binding z-score: 0.643
[12]
  PBM binding z-score: 0.197
[13]
  PBM binding z-score: -0.299
[14]
  PBM binding z-score: 0.038
[15]
  PBM binding z-score: 0.626
[16]
  PBM binding z-score: 3.13
[17]
  PBM binding z-score: 1.16
[18]
  PBM binding z-score: 1.63
[19]
  PBM binding z-score: 1.49

## GCATATAGGTAATGCAAGGTGAAAGTCCGATTGT
[1]
  PBM binding z-score: 4.12
[2]
  PBM binding z-score: 3.49
[3]
  PBM binding z-score: 0.246
[4]
  PBM binding z-score: 0.658
[5]
  PBM binding z-score: 0.642
[6]
  PBM binding z-score: 0.573
[7]
  PBM binding z-score: 0.208
[8]
  PBM binding z-score: 1.73
[9]
  PBM binding z-score: 0.262
[10]
  PBM binding z-score: 0.407
[11]
  PBM binding z-score: 0.843
[12]
  PBM binding z-score: 0.513
[13]
  PBM binding z-score: 0.479
[14]
  PBM binding z-score: 0.239
[15]
  PBM binding z-score: 0.519
[16]
  PBM binding z-score: 4.1
[17]
  PBM binding z-score: 0.825
[18]
  PBM binding z-score: 0.358
[19]
  PBM binding z-score: -0.0965

## CAAACTAGGCCACGAAAGGTCAAAGTCGAATGAC
[1]
  PBM binding z-score: 7.17
[2]
  PBM binding z-score: 7.41
[3]
  PBM binding z-score: 1.6
[4]
  PBM binding z-score: 1.85
[5]
  PBM binding z-score: 4.86
[6]
  PBM binding z-score: 5.73
[7]
  PBM binding z-score: 1.95
[8]
  PBM binding z-score: 6
[9]
  PBM binding z-score: 2.49
[10]
  PBM binding z-score: 4.68
[11]
  PBM binding z-score: 4.95
[12]
  PBM binding z-score: 6.06
[13]
  PBM binding z-score: 5.76
[14]
  PBM binding z-score: 1.47
[15]
  PBM binding z-score: 6.58
[16]
  PBM binding z-score: 4.26
[17]
  PBM binding z-score: 0.939
[18]
  PBM binding z-score: 4.9
[19]
  PBM binding z-score: 2.37

## ACAGACAGGTGATCAAGGTAACTCAGGCTATCAT
[1]
  PBM binding z-score: 0.0346
[2]
  PBM binding z-score: 0.406
[3]
  PBM binding z-score: -0.281
[4]
  PBM binding z-score: 0.238
[5]
  PBM binding z-score: 0.161
[6]
  PBM binding z-score: -0.179
[7]
  PBM binding z-score: 0.0426
[8]
  PBM binding z-score: 0.35
[9]
  PBM binding z-score: 0.298
[10]
  PBM binding z-score: 0.165
[11]
  PBM binding z-score: 0.159
[12]
  PBM binding z-score: 0.183
[13]
  PBM binding z-score: 0.508
[14]
  PBM binding z-score: -0.511
[15]
  PBM binding z-score: 0.28
[16]
  PBM binding z-score: 1.72
[17]
  PBM binding z-score: 0.997
[18]
  PBM binding z-score: 0.483
[19]
  PBM binding z-score: -0.138
